Reference: the supplement of paper PMC6555819

test system: LXRa homodimer (NR concentration 270 nM); assay: PBM binding z-score (relative to random genomic background probes); higher = stronger binding; sequences stand for … in GC…GCGATTGACAGCGTAGAATGAAGG
How it was run: (§1)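 Ligand-free nuclear receptor dimers were applied to custom Agilent 4×180K protein-binding microarrays whose double-stranded probes carried direct-repeat seeds, single-nucleotide variants, half-site ablations and random human genomic background sequences in 34-nt variable regions. Incubation lasted 1 h. Binding z-scores were computed against the random background probes from regression-normalized fluorescence.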

Sequence | PBM binding z-score
CGTCCAAGGTCAAAGGTCACTGAAGAGATGACGG | 4.53
CAAACTAGGTCACGAAAGGGCAAAGTCGAATGAC | 2.43
CGAACTAGGTCACCAGGACCGTGAAGAGGTTGGA | -0.1
CGTCCAAGGTCAATTCTAGGTCAGTGAAAGCATT | 3.88
CGTCCAACGTCAAGGTCAGTGAAAGAGACTCGAA | -0.198
TAGCCTAGGTCATGGGCCAGTTTACCACGCGAAC | 0.503
CGAACTAGGTCACAGGACAGTGAAAGGCGACGTA | -0.102
ATATGTAGGTCATCGGGTCATTCAGTTTGCGCAT | 4.84
CGAACTAGGTCCTTGACAGGACAGTGAATAGTAA | 0.156
AAAATGAGGTTAAGATCAGGGAAACAGAATACAT | 0.171
GCTTACGGGTCAAAGGTTATAGTATGAATAGAAT | 0.73
CGAACTAGCTCAAGGACAGTGAATCTCCGCACGC | 0.172
CGCACTAGGTCACCAGGACAGTGAAGAGGTTGGA | 0.256
CAAACCAGGTCACGAAAGGTCAAAGTCGAATGAC | 8.63
ATACCAAGGTGATCGTGAGTTCGTTGATACTAAC | 0.426
ACTAGTGGGTCAGCTGAGGTCACACACAATTCGG | 2.88
CAAGCTAGGTCAAGAGGTCAAAGTCCGCTTCCCG | 6.45
GCTATTAGGTGAAAGGGCAACCGAATGATTCTCG | -0.0501
CCGACTGGGGCAAAGGTTACGATACTCAGTACGA | -0.076
GGAACTAGGGCAAAGTTGATAGCATCTGTCGACG | -0.596

Sequence | PBM binding z-score
CCTACTGGGCCAAAAAGGCCATTGATGCCGATAA | -0.15
CCTACTGGGCCACGAAAGGTCCTTGATTCAGTGA | -0.498
CGAACTAGGTCAAAGGACAGTGTAAGGCGACGTA | -0.176
ACTAGTTGTTCAGCTGAGGTCACACACAATTCGG | 2.25
CGTCTAAGGTCAGCAGGTCAGTGAAAGCGACGTG | 0.785
CCTACTGGGCCAAGGTCATAGATCAGTCAAAGCA | 0.673
TAGCCTAGGTCATTGGGCCAGTATAGTACGCATC | 0.558
CAACCTAGGTCACGAAAGGTCAAAGTCGAATGAC | 8.29
ATATGTAGGTGAGGGTCATTCAGAAAGTAGGGAA | 1.02
ATCGAAAGGTCGAAAGTGAGTATACCCACCCGAA | 0.172
GATTCAGGGTCAGCTAGAGGCCAGAGTATGGAAA | -0.0707
CGATCTAGGTCACCAGGACAGTGAAGAGGTTGGA | 0.00222
CTAACTAGGTCACCGGAAGGTCAAAGTCCGCATG | 5.51
CGTCCAAGGTCAGCAGGTGAGTGAAAGCGACGTG | -0.383
TCTGCTTGGTCAACGATGGTCAGCTAATCTGCTA | -0.946
CAAACTAGGTCACGAAAGGTCAACGTCGAATGAC | 7.42
CGTCCAAGGTCAATGCTAGCTCAGTGAAAGCATT | 0.31
GCTGCAAGGTCAACTGATGGTCAGCTAAAGCTCG | 0.917
TAGCCTAGGTCATTCAGGGGCCAGAATAGAAAGC | 0.569

test system: LXRb:RXRa (NR concentration 270 nM, RXRa partner concentration 90 nM); assay: as above
How it was run: as §1

Sequence | PBM binding z-score
CGTCCAAGGTCAAAGGTCACTGAAGAGATGACGG | 7.05
CAAACTAGGTCACGAAAGGGCAAAGTCGAATGAC | 5.14
CGAACTAGGTCACCAGGACCGTGAAGAGGTTGGA | 1.5
CGTCCAAGGTCAATTCTAGGTCAGTGAAAGCATT | 4.73
CGTCCAACGTCAAGGTCAGTGAAAGAGACTCGAA | 1.28
TAGCCTAGGTCATGGGCCAGTTTACCACGCGAAC | 2.26
CGAACTAGGTCACAGGACAGTGAAAGGCGACGTA | 1.78
ATATGTAGGTCATCGGGTCATTCAGTTTGCGCAT | 4.74
CGAACTAGGTCCTTGACAGGACAGTGAATAGTAA | -0.566
AAAATGAGGTTAAGATCAGGGAAACAGAATACAT | 2.1
GCTTACGGGTCAAAGGTTATAGTATGAATAGAAT | 5.84
CGAACTAGCTCAAGGACAGTGAATCTCCGCACGC | -0.398
CGCACTAGGTCACCAGGACAGTGAAGAGGTTGGA | 1.9
CAAACCAGGTCACGAAAGGTCAAAGTCGAATGAC | 7.45
ATACCAAGGTGATCGTGAGTTCGTTGATACTAAC | 0.294
ACTAGTGGGTCAGCTGAGGTCACACACAATTCGG | 4.54
CAAGCTAGGTCAAGAGGTCAAAGTCCGCTTCCCG | 5.81
GCTATTAGGTGAAAGGGCAACCGAATGATTCTCG | 1.25
CCGACTGGGGCAAAGGTTACGATACTCAGTACGA | 2
GGAACTAGGGCAAAGTTGATAGCATCTGTCGACG | 0.16

Sequence | PBM binding z-score
CCTACTGGGCCAAAAAGGCCATTGATGCCGATAA | -0.244
CCTACTGGGCCACGAAAGGTCCTTGATTCAGTGA | -0.372
CGAACTAGGTCAAAGGACAGTGTAAGGCGACGTA | 1.73
ACTAGTTGTTCAGCTGAGGTCACACACAATTCGG | 3.55
CGTCTAAGGTCAGCAGGTCAGTGAAAGCGACGTG | 3.61
CCTACTGGGCCAAGGTCATAGATCAGTCAAAGCA | 2.72
TAGCCTAGGTCATTGGGCCAGTATAGTACGCATC | 2.36
CAACCTAGGTCACGAAAGGTCAAAGTCGAATGAC | 7.81
ATATGTAGGTGAGGGTCATTCAGAAAGTAGGGAA | 3.43
ATCGAAAGGTCGAAAGTGAGTATACCCACCCGAA | 2.67
GATTCAGGGTCAGCTAGAGGCCAGAGTATGGAAA | 3.25
CGATCTAGGTCACCAGGACAGTGAAGAGGTTGGA | 1.59
CTAACTAGGTCACCGGAAGGTCAAAGTCCGCATG | 5.57
CGTCCAAGGTCAGCAGGTGAGTGAAAGCGACGTG | 2.08
TCTGCTTGGTCAACGATGGTCAGCTAATCTGCTA | -0.549
CAAACTAGGTCACGAAAGGTCAACGTCGAATGAC | 7.06
CGTCCAAGGTCAATGCTAGCTCAGTGAAAGCATT | 3.45
GCTGCAAGGTCAACTGATGGTCAGCTAAAGCTCG | 4.54
TAGCCTAGGTCATTCAGGGGCCAGAATAGAAAGC | 3.21
